About 83,000 compounds went through this panel and 20% of them were active in at least one assay; those are over-represented in the sample as a whole.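 Percent growth is the endpoint: 0 to 100 indicates growth inhibition (40 means 60% inhibition), 0 means no net growth, and negative values indicate cell death.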 Activity calls are given as the source filed them. Rule for the calls: active = growth percent below 10; inactive = the rest.
Assays:
Test in all cases: NCI-60 one-dose screen, 48 h (100 = growth as untreated, 0 = no growth, -100 = all killed)
Conditions in all cases: 10 µM
T-47D breast = test system: T-47D breast
BT-549 breast = test system: BT-549 breast
MDA-MB-435 melanoma = test system: MDA-MB-435 melanoma
SW-620 colon = test system: SW-620 colon
MCF7 breast = test system: MCF7 breast
HCT-116 colon = test system: HCT-116 colon
HCC-2998 colon = test system: HCC-2998 colon
KM12 colon = test system: KM12 colon

Measured: growth

COc1ccc(/C(=N\N)C(=O)c2ccccc2)cc1 (tested in a mixture with another compound)
inactive: T-47D breast 83.7% | BT-549 breast 108% | MDA-MB-435 melanoma 92.7% | SW-620 colon 107% | MCF7 breast 92.4% | HCT-116 colon 103% | HCC-2998 colon 98.1% | KM12 colon 102%

Brc1ccc2c(c1)-c1ccccc1C1=NCCN12
active: T-47D breast -0.518% | MDA-MB-435 melanoma 1.68% | SW-620 colon -34.3% | MCF7 breast -5.53% | HCT-116 colon -12.6%
inactive: BT-549 breast 11% | HCC-2998 colon 13.5% | KM12 colon 10.9%

CC(=O)Nc1ccc(CC[C@H]2CCC/C=C/[C@@H]3C[C@H](O)C[C@H]3[C@H](O)/C=C/C(=O)O2)cc1
inactive: BT-549 breast 27.5% | MDA-MB-435 melanoma 14.7%
active: T-47D breast 7.42% | SW-620 colon 0.331% | MCF7 breast -14.8% | HCT-116 colon -67.9% | HCC-2998 colon 2.85%

COc1ccc(Cl)cc1Nc1nc(C(F)(F)F)ccc1C(=O)N/N=C/c1ccc(Cl)cc1
inactive: T-47D breast 37.6% | BT-549 breast 36.9% | MDA-MB-435 melanoma 59.2% | SW-620 colon 30.9% | MCF7 breast 23.6% | HCT-116 colon 21.4% | HCC-2998 colon 59.4%

COc1ccccc1/C=N\N/C(N)=N\N=C\c1ccccc1OC
inactive: T-47D breast 60.9% | SW-620 colon 13.1% | MCF7 breast 11.3%
active: BT-549 breast -4.14% | MDA-MB-435 melanoma -39.2% | HCT-116 colon 5.25% | HCC-2998 colon 5.64%

O=C1CCn2c1c(O)c1ccccc1c2=O
inactive: T-47D breast 94.5% | BT-549 breast 113% | MDA-MB-435 melanoma 99.5% | SW-620 colon 101% | MCF7 breast 94.8% | HCT-116 colon 107% | HCC-2998 colon 109% | KM12 colon 109%

CC(C)(C)OC(=O)N1CCc2c(sc3ncnc(N/N=C/c4cccc(Br)c4)c23)C1
inactive: T-47D breast 20.2% | BT-549 breast 79.4% | MDA-MB-435 melanoma 34.3% | SW-620 colon 41.1% | HCT-116 colon 29.6% | HCC-2998 colon 42.6% | KM12 colon 62.3%
active: MCF7 breast 5.3%

C=CCN(CC=C)C(=O)[C@H](CC)[C@@H]1CC[C@@H](C)[C@@H]([C@H](C)[C@@H](O)[C@@H](C)C(=O)[C@H](CC)C2O[C@]3(C=CC(=O)[C@]4(CC[C@@](C)([C@H]5CC[C@](O)(CC)[C@H](C)O5)O4)O3)[C@H](C)C[C@@H]2C)O1 (some centres undefined)
active: MCF7 breast 8.84%
inactive: T-47D breast 18.2% | BT-549 breast 54.8% | MDA-MB-435 melanoma 40.7% | SW-620 colon 24.8% | HCT-116 colon 13.9% | HCC-2998 colon 26.5% | KM12 colon 48.8%

COc1ccc(Cc2cnc(N)nc2N)cc1OC
inactive: T-47D breast 101% | BT-549 breast 106% | MDA-MB-435 melanoma 107% | SW-620 colon 98.7% | MCF7 breast 100% | HCT-116 colon 99.8% | HCC-2998 colon 105% | KM12 colon 110%

CCCCCC(=O)O[C@]1(C(C)=O)CCC2C3CCC4=CC(=O)CC[C@]4(C)C3CC[C@@]21C (some centres undefined)
inactive: T-47D breast 28.6% | BT-549 breast 31.1% | MDA-MB-435 melanoma 28.4% | SW-620 colon 29.5% | MCF7 breast 13.4% | HCT-116 colon 11.5% | HCC-2998 colon 26.2% | KM12 colon 28.7%

CCN(CC)CCN1c2nc3ccccc3cc2Sc2cc3ccccc3nc21
inactive: T-47D breast 73.5%
active: BT-549 breast -92.4% | MDA-MB-435 melanoma -25% | SW-620 colon -29.7% | MCF7 breast -100% | HCT-116 colon -45.4% | HCC-2998 colon -99%

N#Cc1ccc(C(=O)CSc2nccc(Nc3ccc(C(=O)O)cc3)n2)cc1
inactive: T-47D breast 110% | BT-549 breast 103% | MDA-MB-435 melanoma 104% | SW-620 colon 104% | MCF7 breast 91.3% | HCT-116 colon 108% | HCC-2998 colon 100% | KM12 colon 105%

CC(C)(C)OC(=O)N1CCc2c(sc3ncnc(N/N=C/c4ccc(Br)cc4)c23)C1
active: MDA-MB-435 melanoma -20.4%
inactive: T-47D breast 34.2% | BT-549 breast 74.9% | SW-620 colon 55% | MCF7 breast 12.6% | HCT-116 colon 47.3% | HCC-2998 colon 72.1% | KM12 colon 46.6%

O=C1c2ccccc2-c2c1c1cccnc1c(=O)n2C[C@H](O)CO
inactive: T-47D breast 59.6% | BT-549 breast 61.7% | MDA-MB-435 melanoma 87.5% | SW-620 colon 49.9% | MCF7 breast 25.5% | HCT-116 colon 38.5% | HCC-2998 colon 79.7% | KM12 colon 62.1%

c1ccc(/C(=N\Nc2ccc3ccccc3n2)c2ccccn2)cc1
inactive: T-47D breast 16.5% | BT-549 breast 12.3% | MDA-MB-435 melanoma 23.4% | SW-620 colon 22.6% | MCF7 breast 12.2% | HCC-2998 colon 45.5%
active: HCT-116 colon 9.03%

O=C(Cn1cc(CO)nn1)Nc1nc2ccccc2s1
inactive: T-47D breast 110% | BT-549 breast 106% | MDA-MB-435 melanoma 99.7% | SW-620 colon 106% | MCF7 breast 97.9% | HCT-116 colon 97.2% | HCC-2998 colon 109% | KM12 colon 107%

CCCCN(CCCC)C(=O)[C@H](CC)[C@@H]1CC[C@@H](C)[C@@H]([C@H](C)[C@@H](O)[C@@H](C)C(=O)[C@H](CC)C2O[C@]3(C=CC(=O)[C@]4(CC[C@@](C)([C@H]5CC[C@](O)(CC)[C@H](C)O5)O4)O3)[C@H](C)C[C@@H]2C)O1 (some centres undefined)
inactive: T-47D breast 20.7% | BT-549 breast 62.7% | MDA-MB-435 melanoma 44.6% | SW-620 colon 25.7% | MCF7 breast 16.2% | HCT-116 colon 19% | HCC-2998 colon 39% | KM12 colon 55.6%

C=CCn1c(SCC(=O)Nc2ccc(C(=O)/C=C/c3cc(OC)c(OC)c(OC)c3)cc2)nnc1-c1cc(-c2ccc(Cl)cc2)nc2ccccc12
inactive: T-47D breast 78.4% | BT-549 breast 75% | MDA-MB-435 melanoma 92.9% | SW-620 colon 90.7% | MCF7 breast 38.6% | HCT-116 colon 50% | HCC-2998 colon 103% | KM12 colon 85.8%

O=[N+]([O-])c1ccc2ncccc2c1Cl
inactive: T-47D breast 68.7% | BT-549 breast 43.6% | SW-620 colon 14.5% | MCF7 breast 13.4% | HCC-2998 colon 106%
active: MDA-MB-435 melanoma -36.9% | HCT-116 colon 5.31% | KM12 colon -7.28%

Nc1ccc(CC[C@H]2CCC/C=C/[C@@H]3C[C@H](O)C[C@H]3[C@H](O)/C=C/C(=O)O2)cc1
inactive: T-47D breast 10.2% | BT-549 breast 11.6% | MDA-MB-435 melanoma 11.4%
active: SW-620 colon -27.4% | MCF7 breast -44.7% | HCT-116 colon -73.7% | HCC-2998 colon -15.3%

O=C1/C=C/[C@@H](O)[C@@H]2C[C@@H](O)C[C@H]2/C=C/CCC[C@H](CCc2ccc(NC(=S)Nc3ccc4c(c3)C(=O)OC43c4ccc(O)cc4Oc4cc(O)ccc43)cc2)O1
inactive: T-47D breast 21.2% | BT-549 breast 21.3% | MDA-MB-435 melanoma 18.8%
active: SW-620 colon 3.26% | MCF7 breast -5.59% | HCT-116 colon -37.2% | HCC-2998 colon -7.57%

CN(C)c1ccc(/C=N/NC(=O)c2ccccc2Nc2cccc(C(F)(F)F)c2)cc1
inactive: T-47D breast 75.6% | BT-549 breast 79.1% | MDA-MB-435 melanoma 92.3% | SW-620 colon 93.6% | MCF7 breast 92.5% | HCT-116 colon 75.1% | HCC-2998 colon 116%

S=C(SSC(=S)N(c1ccccc1)c1ccccc1)N(c1ccccc1)c1ccccc1
inactive: T-47D breast 97.3% | BT-549 breast 109% | MDA-MB-435 melanoma 104% | SW-620 colon 108% | MCF7 breast 98.8% | HCT-116 colon 100% | HCC-2998 colon 101% | KM12 colon 98.1%

COc1ccc(C(=O)COc2cccc(/C=C3\Cc4ccccc4C3=O)c2)cc1
inactive: T-47D breast 73.8% | BT-549 breast 74.5% | MDA-MB-435 melanoma 58.8% | SW-620 colon 89.5% | MCF7 breast 65.9% | HCT-116 colon 84.4% | HCC-2998 colon 92.9%

CN1CCN(C2=Nc3ccccc3Oc3ccc(Cl)cc32)CC1
inactive: T-47D breast 81.3% | BT-549 breast 111% | MDA-MB-435 melanoma 96.9% | SW-620 colon 96.2% | MCF7 breast 97.4% | HCT-116 colon 92.4% | HCC-2998 colon 116% | KM12 colon 102%

Cc1cc(Cl)ccc1Nc1nc(C(F)(F)F)ccc1C(=O)N/N=C/c1c(Cl)cccc1Cl
inactive: MDA-MB-435 melanoma 10.5% | HCC-2998 colon 19.5%
active: T-47D breast -13.3% | BT-549 breast -15% | SW-620 colon 6.12% | MCF7 breast 7.7% | HCT-116 colon 1.5%

O=C(O)c1cc([N+](=O)[O-])ccc1Oc1ccccc1
inactive: T-47D breast 106% | BT-549 breast 92.7% | MDA-MB-435 melanoma 94.1% | SW-620 colon 96.1% | MCF7 breast 99.3% | HCT-116 colon 102% | HCC-2998 colon 105% | KM12 colon 98.2%

COc1cc(-c2nn(-c3cccc(NC(=O)CCN4CCN(Cc5ccccc5)CC4)c3)cc2-c2ccncc2)ccc1Cl
inactive: T-47D breast 29.7% | BT-549 breast 42.7%
active: MDA-MB-435 melanoma -38.3% | SW-620 colon 2.77% | MCF7 breast 0.805% | HCT-116 colon 1.3% | HCC-2998 colon -12.8% | KM12 colon 9.7%

Reference: PubChem BioAssay (NCI)
